Bioassay records (PubChem)
Bst PK mod – modulators of Bacillus stearothermophilus pyruvate kinase | purified pyruvate kinase, luminescence ATP production; ribose 5-phosphate activator present at AC10 | Potency, µM | 51,000 compounds, 1.2% hits; in the data active = potency below about 11 µM; inconclusive = mostly about 12 µM to 25 µM;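 the screen sought inhibitors and activators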;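 also: scaled between full activation by ribose 5 phosphate and full inhibition by luteolin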
GBA activity – alters purified human glucocerebrosidase activity. P04062. purified enzyme, resorufin glucoside fluorescence (screen aimed at inhibitors), 20 min. Potency, µM. 48,000 compounds, 1.1% hits. AID 360; in the data active = potency below about 15 µM; inconclusive = mostly about 16 µM to 33 µM;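 also: the screen sought inhibitors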
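Compounds titrated against 0.2 nM normal enzyme, 30 uM resorufin beta-D-glucopyranoside substrate, citrate/phosphate buffer with taurocholate and tween-20, pH 5.9. Reaction ran 20 min at room temperature; fluorescence (Ex 548/Em 600) gave AC50.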
TSHR agonist – TSH receptor (human) agonism. HEK293-CNG-TSHR cells (CNG channel as cAMP sensor), membrane potential dye, cAMP. Potency, µM (top dose mostly 57.1 µM), inactives show at the top dose activation, most hits filed as activators. 73,000 compounds, 0.48% hits; active = well fitted activation curve with a large enough effect in the main read-out, with a control signal flat, not every such curve was filed as active; inconclusive = small, poorly fitted or top-dose-only effect, or a change in a side signal; inactive = no such curve, though single readings can be large or run the other way; % of control where 0% means no effect;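 also: the control signal comes from parental cells without the receptor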
Target sequence (P16473 whole entry, looked up): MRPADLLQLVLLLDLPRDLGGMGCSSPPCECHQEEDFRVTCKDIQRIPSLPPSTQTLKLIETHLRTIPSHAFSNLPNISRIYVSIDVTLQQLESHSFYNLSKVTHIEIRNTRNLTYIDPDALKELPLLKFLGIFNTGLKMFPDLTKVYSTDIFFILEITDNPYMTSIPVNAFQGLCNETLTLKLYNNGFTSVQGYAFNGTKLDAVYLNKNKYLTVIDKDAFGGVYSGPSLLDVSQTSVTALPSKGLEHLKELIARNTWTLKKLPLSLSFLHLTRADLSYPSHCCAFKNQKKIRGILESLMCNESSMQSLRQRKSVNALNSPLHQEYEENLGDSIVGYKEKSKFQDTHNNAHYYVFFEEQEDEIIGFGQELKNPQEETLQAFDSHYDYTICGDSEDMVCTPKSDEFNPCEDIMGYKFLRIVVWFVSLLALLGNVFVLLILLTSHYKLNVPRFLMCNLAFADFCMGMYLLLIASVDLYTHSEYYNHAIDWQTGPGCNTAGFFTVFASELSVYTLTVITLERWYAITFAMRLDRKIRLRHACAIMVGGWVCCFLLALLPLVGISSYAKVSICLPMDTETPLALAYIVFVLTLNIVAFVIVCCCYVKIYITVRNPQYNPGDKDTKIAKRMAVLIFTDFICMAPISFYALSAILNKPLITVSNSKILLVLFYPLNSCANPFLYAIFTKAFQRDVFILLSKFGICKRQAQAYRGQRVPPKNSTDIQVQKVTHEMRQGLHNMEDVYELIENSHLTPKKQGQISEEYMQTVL
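HEK 293 cells stably expressing TSHR and a cAMP-gated CNG channel; parental CNG-only cells as counterscreen. Cells preloaded 60 min with membrane potential dye plus 100 uM RO 20-1724, then compound 30 min; fluorescence read at 590 nm.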
HEK293 cAMP ctrl – parental HEK293 cAMP activation (counter-screen). 73,000 compounds, 2.5% hits. Potency, µM (series often up to 57.1 µM), for inactives: at the highest dose activation, most hits filed as activators. parental HEK293 CNG cAMP sensor, membrane potential fluorescence. AID 938; active = well fitted activation curve with a large enough effect; inconclusive = small, poorly fitted or top-dose-only effect; inactive = no such curve, though single readings can be large or run the other way; also: % of control where 0% means no effect; nearly all actives have a fitted effect of over 55% in size
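Parental HEK 293 cells stably expressing a modified CNG channel (no TSHR) report cAMP rise as membrane depolarization. Membrane potential dye with 100 uM RO 20-1724 was loaded for 60 min at room temperature, then compound added for 30 min; fluorescence read at 590 nm.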
Numbers without * were called inactive; ? = inconclusive; · = no result given; [ ] = remark or other dose. The list is not random: actives were taken first. Their share in the collection is about 4%. Potency is read from the fitted curve at half-maximal effect.

SMILES	Bst PK mod	GBA activity	TSHR agonist	HEK293 cAMP ctrl
COC(=O)C1=C(C)NC(C)=C(C(=O)OC)C1c1cc2ccc(C)cc2[nH]c1=O	>57	>76.9	15.8µM*	22.1%
COC(=O)c1cccc(CSc2nnc(-c3ccco3)n2-c2ccccc2)c1	>57	>76.9	?	20µM*
O=C(CSc1nnc(-c2ccccn2)n1Cc1ccco1)c1ccc(Cl)cc1	·	>76.9	?	25.1µM*
CCN1CCN(c2ncc3c(n2)CC(c2cc(OC)c(OC)c(OC)c2)CC3=O)CC1 (stereo unspecified)	>57	>76.9	?	10µM*
Clc1ccc([C@@H](c2ccccc2Cl)C(Cl)Cl)cc1	·	·	20µM*	11.5%
Cc1cccc(-c2noc(CN(C(=O)c3ccc4c(c3)OCO4)C(C)C)n2)c1	>57	>76.9	?	31.6µM*
CCOC(=O)c1[nH]c2c(c1C)C(=O)CC(c1ccco1)C2 (stereo unspecified)	·	·	?	31.6µM*
CCCn1c(NC(=O)c2ccc(C)cc2)nc2ccccc21	>57	>76.9	?	25.1µM*
O=C(CSc1nnc(-c2ccccn2)n1Cc1ccco1)c1ccccc1	>57	>76.9	16.4%	9.2%
CCn1c(SCC(=O)N2CCCC2)nc2c1c(=O)n(C)c(=O)n2C	>57	>76.9	-1.4%	1.1%
COC(=O)c1ccc(Oc2cc(C)nc(-n3nc(C)cc3C)n2)cc1	·	>76.9	?	15.8µM*
COc1ccc(-c2noc(C3CCCN(C(=O)c4ccccc4OC)C3)n2)cc1OC (stereo unspecified)	>57	>76.9	?	?
CC(=O)c1cccc(NS(=O)(=O)c2cccc(C(=O)O)c2)c1	·	·	4.8%	-7.3%
Cc1occc1-c1nnc(SCC(=O)NCCc2ccccc2)n1Cc1ccccc1	>57	>76.9	?	20µM*
O=C1c2ccccc2C(=O)N1CCCSc1nc2ccccc2o1	·	·	?	3.98µM*
O=C(COc1ccccc1)N(Cc1ccco1)c1ccc(O)cc1	>57	>76.9	20µM*	21.8%
C[C@H](OP(=O)(O)O)[C@H](N)C(=O)O	·	·	0.0%[11.4 µM]	4.0%[11.4 µM]
O=C1c2ccccc2[C@@H]([C@@H]2c3ccccc3C(=O)c3cc(Br)ccc32)c2ccc(Br)cc21	·	·	-4.4%[11.4 µM]	6.0%[11.4 µM]
Cc1nn(-c2nc3ccccc3[nH]2)c(N)c1-c1ccccc1	2.85*	>76.9	14.3%	-6.1%
Cc1cc(C(=O)CN2C(=O)CCC2=O)c(C)n1Cc1ccccc1	>57	>76.9	?	?
C=CCn1cnc2c(c1=O)c1nc3ccccc3nc1n2/N=C/c1cc(OC)c(OC)c(OC)c1	>57	>76.9	-7.8%	-14.1%
Cc1cc(NC(=O)CC2CCCC2)n(-c2nc3ccccc3[nH]2)n1	>57	>76.9	?	25.1µM*
CN1C(=O)CSc2ccc(NC(=O)N3CCc4ccccc43)cc21	8.22*	>76.9	0.4%	-3.1%
CC(C)[C@@H]1O[C@H](/C=C\c2ccccc2)OCC1(C)C	·	·	5.0%[11.4 µM]	22.4%[11.4 µM]
Cc1cccc(-n2ncc3c(N4CCCC4)ncnc32)c1	5.37*	>76.9	-2.2%	-3.3%
SMILES	Bst PK mod	GBA activity	TSHR agonist	HEK293 cAMP ctrl
CCOC(=O)C1=C(N)OC2=C(C(=O)CCC2)C1c1cccnc1 (stereo unspecified)	>57	>76.9	7.6%	1.4%
C=CCn1cnc2c(c1=O)c1nc3ccccc3nc1n2/N=C/c1ccccn1	>57	8.41*	-9.6%	-4.2%
Nc1nc(CC(=O)O)cs1	·	·	-0.7%	24.2%
CCCn1c(NC(=O)c2cccc(S(=O)(=O)N3CCCC3)c2)nc2ccccc21	>57	·	?	15.8µM*
COC(=O)c1sc2ccccc2c1N	·	·	-0.5%	-7.2%
N=c1n(Cc2ccccc2)c2ccccc2n1CC(O)COc1ccccc1 (stereo unspecified)	>57	>76.9	16.7%	4.5%
Nc1c(C(=O)NCc2ccco2)nnn1Cc1ccccc1	>57	>76.9	?	?
Cc1cccc(N(C)C(=O)c2cc3cc4ccc(C)cc4nc3o2)c1	?	>76.9	?	10µM*
CC[C@]1(O)C[C@H]2CN(CCc3c([nH]c4ccccc34)[C@](C(=O)OC)(c3cc4c(cc3OC)N(C)[C@@H]3[C@](O)(C(=O)OC)[C@H](OC(C)=O)[C@]5(CC)C=CCN6CC[C@]43[C@@H]65)C2)C1	·	·	·	7.6%
CCOC(=O)c1c(C)nc2ccccn12	>11.4	>76.9	5.2%	7.8%
C#C[C@@]1(O)CC[C@H]2[C@H]3CCC4=Cc5oncc5C[C@]4(C)[C@@H]3CC[C@@]21C	·	·	28.8%	6.7%
CC1=C(C(=O)Nc2ccccc2)C(c2ccco2)C(C#N)=C(SCC(=O)OC(C)C)N1 (stereo unspecified)	·	·	?	20µM*
N=C(N)c1ccc(/C=C\c2ccc(C(=N)N)cc2)cc1	·	·	2.0%[11.4 µM]	3.7%[11.4 µM]
COC(=O)[C@@]1(Cc2ccc(F)cc2)[C@H]2c3cc(C(=O)N(C)C)n(Cc4ccccc4)c3C[C@H]2CN1C(=O)c1ccccc1	·	·	?	10µM*
COc1ccc(-c2nc(-c3cccc(C)c3)no2)cc1OC	>57	·	·	17.2%
